Hits are enriched below; roughly 10% of the tested compounds scored in any of these assays.
GPT2 inhibitor = blocks human glutamate pyruvate transaminase 2; Recombinant GPT2, coupled pyruvate oxidase/HRP Amplex Red fluorescence; Potency, µM (highest dose often 57.7 µM), for inactives: top-dose activity change, negative = inhibition, most hits filed as inhibitors; hit rate 0.25% among 100,000; Q8TD30; AID 1671188; also: nearly all actives have a fitted effect of over 60% in size
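Fluorescence of coupled pyruvate oxidase/HRP/Amplex Red system (50uM Amplex, 30 min, dark) reports pyruvate formed by GPT2. Enzyme reaction: 10ng/uL GPT2, 2mM L-alanine, 250uM a-KG, 30 min room temperature, pH 7.5; 50uM AOA control.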
NIH3T3 tox = kills NIH 3T3 cells; NIH 3T3 viability, CellTiter-Glo ATP luminescence, 48-72 h; Potency, µM (titrated, usually from 96.7 µM), for inactives: top-dose activity change, negative = cytotoxicity, usual class: inhibitors; AID 1345082; hit rate 4.3% among 94,000; also: nearly all actives have a fitted effect of over 55% in size
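Luminescent ATP readout (CellTiter-Glo, 10 min RT) after 48 or 72 hr compound exposure of NIH 3T3 cells seeded at 400 cells/well in 1536-well format; quantitative HTS.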
FLuc inh = blocks purified firefly luciferase enzyme activity; AID 1347043; purified P. pyralis luciferase, luminescence, biochemical; hit rate 2.5% among 76,000; P08659; Potency, µM (doses to about 115 µM), usual class: inhibitors; also: nearly all actives have a fitted effect of over 65% in size
Target sequence (P08659 whole entry, looked up): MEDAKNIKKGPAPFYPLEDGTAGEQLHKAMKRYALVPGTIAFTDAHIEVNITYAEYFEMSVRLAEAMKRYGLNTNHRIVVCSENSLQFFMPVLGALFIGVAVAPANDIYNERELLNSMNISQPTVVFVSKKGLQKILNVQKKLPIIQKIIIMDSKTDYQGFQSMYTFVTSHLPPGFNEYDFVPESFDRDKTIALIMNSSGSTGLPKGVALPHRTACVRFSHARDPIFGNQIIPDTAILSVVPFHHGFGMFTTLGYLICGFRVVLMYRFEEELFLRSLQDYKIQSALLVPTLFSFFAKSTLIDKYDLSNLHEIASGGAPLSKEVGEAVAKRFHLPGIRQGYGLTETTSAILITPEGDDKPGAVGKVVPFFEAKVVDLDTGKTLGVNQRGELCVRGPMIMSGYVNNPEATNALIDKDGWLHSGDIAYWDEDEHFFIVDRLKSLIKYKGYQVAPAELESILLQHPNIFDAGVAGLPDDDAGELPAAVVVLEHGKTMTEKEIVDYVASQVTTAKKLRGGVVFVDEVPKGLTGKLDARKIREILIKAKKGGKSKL
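Luminescence read by CCD imaging after purified firefly luciferase (10nM final) was added to substrate buffer holding 10uM D-luciferin and 10uM ATP, pH 7.5, pre-dosed with compound.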
HEK cytotox = kills HEK 293 cells | HEK 293 viability, ATP luminescence (CellTiter-Glo), 48-72 h | Potency, µM (highest dose often 115 µM), for inactives: at the top dose activity change, negative = cytotoxicity, most hits filed as inhibitors | hit rate 6.6% among 94,000 | AID 1345083; also: nearly all actives have a fitted effect of over 60% in size
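Luminescence from cellular ATP, measured with CellTiter-Glo, indicates HEK 293 viability. Cells plated at 250 cells/well are treated with compound for 48 or 72 hr at 37 degree Celsius before reagent addition.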
NPR1 antag = antagonists of human natriuretic peptide receptor Npr1. Potency, µM (highest dose often 46.3 µM), inactives show at the highest dose activity change, negative = inhibition, most hits filed as inhibitors. HEK293 hNpr1 GloSensor cGMP, ANP-stimulated luminescence. hit rate 1.6% among 76,000. AID 1347048; calls by dose curve; also: nearly all actives have a fitted effect of over 60% in size
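Compound pre-incubated 30 min at room temperature on GloSensor-loaded HEK293 cells stably carrying hNpr1 and the pGS-40F cGMP biosensor. Stimulation uses hNppA at 0.1 nM final; luminescence is taken at baseline and 20 min post-agonist.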
* hit, by the source's call; ! = not active in a repeat; [ ] = remark or other dose. Unless noted, calls follow the shape of the dose curve; as a rule, active = well fitted curve in the direction sought with a large enough effect; inconclusive = small, poorly fitted or top-dose-only effect, or another doubt; inactive = no such curve, though single readings can be large; an effect the other way counts as inactive or inconclusive. % is scaled to controls: 0 for no effect and ±100 for the full control effect; potency is read from the fitted curve at half-maximal effect.

For COCc1ccc2c(c1)c(OC(C)(C)C(=O)NC1CCOCC1)nn2Cc1ccccc1 the results were GPT2 inhibitor inactive, NIH3T3 tox inconclusive, FLuc inh inactive, HEK cytotox inconclusive and NPR1 antag 7.7%[70.6 µM].
Screening CN1CCN(c2ccc3ncc(Nc4ccccc4F)n3n2)CC1 returned GPT2 inhibitor inconclusive, NIH3T3 tox inconclusive, FLuc inh inactive, HEK cytotox 112µM* and NPR1 antag -1.9%[70.6 µM].
Screening O=[S+]([O-])(Nc1cccnc1)c1ccc2c(c1)OCCN(Cc1ccncc1F)C2 returned GPT2 inhibitor inactive, NIH3T3 tox 35.5µM*, FLuc inh inactive, HEK cytotox -18.4%[172 µM] and NPR1 antag 0.5%[70.6 µM].
For O=C1CC(c2ccccc2)N(C(=O)CNC(=O)c2ccc3[nH]ccc3c2)CCCCCN1 (stereo not drawn) the results were GPT2 inhibitor -5.5%, NIH3T3 tox inactive, FLuc inh inactive, HEK cytotox inconclusive and NPR1 antag 5.4%.
For O=C(c1ccc(F)cc1)N1CCc2nc(C3CC3)nc(-c3ccc(O)cc3)c2C1 the results were GPT2 inhibitor 1.7%, NIH3T3 tox inconclusive and HEK cytotox inconclusive.
Cc1ccc(SC2CCN(C(=O)c3cn(CCc4ccccc4)nn3)CC2)cc1 was read as GPT2 inhibitor -1.6%, NIH3T3 tox inconclusive, FLuc inh inactive, HEK cytotox 89.1µM* and NPR1 antag -1.9%.
`Cc1ccc(C)c(-c2cc3c(=O)n(CCNC(=O)c4ccc5ccccc5n4)ccn3n2)c1` gave GPT2 inhibitor -1.4%, NIH3T3 tox inconclusive, FLuc inh inactive, HEK cytotox 35.5µM* and NPR1 antag -18.5%.
For CN(C)CCOc1cc(NS(=O)(=O)c2c(Cl)cc(C(F)(F)F)cc2Cl)ccc1Cl the results were GPT2 inhibitor inactive.
Screening COc1ccc(S(=O)(=O)N2CCOC[C@H](Oc3ccc(C(F)(F)F)cn3)C2)cc1 returned GPT2 inhibitor 0.3%[88.5 µM], NIH3T3 tox inconclusive, FLuc inh inactive, HEK cytotox 100µM* and NPR1 antag inconclusive.
Screening C=CCNC(=O)[C@@H]1Cc2cn(Cc3ccncc3)c3cccc(c23)[C@H](CC(C)C)N1 returned GPT2 inhibitor inconclusive, NIH3T3 tox inconclusive, FLuc inh inactive, HEK cytotox 35.5µM* and NPR1 antag -26.4%[70.6 µM].
COc1cccc(CNC(=O)Nc2nc(-c3ccncc3)cs2)c1 was read as GPT2 inhibitor -6.5%.
`O=C(c1ccccc1Cl)N1CCC2(C1)C(=O)N(CCc1ccccc1)c1ccccc12` (stereo not drawn) gave GPT2 inhibitor -9.3%, NIH3T3 tox inconclusive, FLuc inh inactive, HEK cytotox 39.8µM*! and NPR1 antag 62.4%.
`CNC(=O)c1cccc(-c2cnc3[nH]cc(CC(=O)N(C)C)c3c2)c1` gave GPT2 inhibitor 3.2%[88.5 µM], NIH3T3 tox inconclusive, FLuc inh inconclusive, HEK cytotox inconclusive and NPR1 antag 4.8%[70.6 µM].
For COc1cccc(CN2CCc3c(cc(C(=O)Nc4cc(OC)cc(OC)c4)n3C)C2)c1 the results were GPT2 inhibitor inactive, NIH3T3 tox inconclusive, FLuc inh inconclusive, HEK cytotox inconclusive and NPR1 antag 6.9%.
Screening O=C(CCc1ccc(-c2ccc(Cl)cc2)[nH]1)N[C@@H]1C[C@@H]2OCC[C@@H]21 returned GPT2 inhibitor inactive, NIH3T3 tox inconclusive, FLuc inh inactive, HEK cytotox 79.4µM* and NPR1 antag -18.6%.
O=C(C1CCCC1)N1CCN(c2nccc(Nc3ccccc3Cl)n2)CC1 was read as GPT2 inhibitor inactive, NIH3T3 tox 14.1µM* and HEK cytotox inconclusive.
CC1=C[C@@H](CNCc2cccnc2)[C@H](C(C)C)C[C@H]1Cc1nnc(-c2ccccc2F)o1 was read as GPT2 inhibitor -8.1%[88.5 µM], NIH3T3 tox -24.8%[138 µM], FLuc inh inactive, HEK cytotox inconclusive and NPR1 antag -10.5%[70.6 µM].
`O=C(c1cc2n(n1)CC(c1ccc3c(c1)OCO3)OC2)N1CCCCC1` (stereo not drawn) gave GPT2 inhibitor inactive, NIH3T3 tox 39.8µM*, FLuc inh inactive, HEK cytotox 35.5µM* and NPR1 antag -7.3%.
For O=C1N(CCCCOc2ccccc2)c2ccccc2NC12CCNCC2 the results were GPT2 inhibitor inconclusive, NIH3T3 tox inconclusive, FLuc inh inactive, HEK cytotox 20µM* and NPR1 antag -16.9%.
Screening CC(C)(C)c1ccc(-c2noc(CNC(=O)CN3C(=O)CNC3=O)n2)cc1 returned GPT2 inhibitor -2.7%[11.5 µM], NIH3T3 tox -5.7%, FLuc inh 17.8µM*, HEK cytotox -0.8% and NPR1 antag -2.7%.
For CC(C)c1cc(C(=O)N2CCN(c3ncccc3C#N)CC2)n(C)n1 the results were GPT2 inhibitor 2.7%, NIH3T3 tox inconclusive, FLuc inh inactive, HEK cytotox -17.6% and NPR1 antag 5.6%.
For Clc1ccccc1Nc1cnc2ccc(N3CCOCC3)nn12 the results were GPT2 inhibitor inconclusive, NIH3T3 tox inconclusive, FLuc inh inactive, HEK cytotox inconclusive and NPR1 antag inconclusive.
For COc1ccc(C(=O)N2CC(Oc3ccccc3-c3nc(-c4ccccc4)no3)C2)cc1 the results were GPT2 inhibitor -16.8%, NIH3T3 tox 31.6µM*, FLuc inh inconclusive, HEK cytotox 28.2µM* and NPR1 antag -16.6%.
Cc1cccc(NC(=O)CN2C(=O)NC(c3ccc(Cl)cc3)C3=C2COC3=O)c1C (stereo not drawn) was read as GPT2 inhibitor inactive, NIH3T3 tox inconclusive, FLuc inh inactive, HEK cytotox inconclusive and NPR1 antag -15.2%.
For COCC(=O)N1CCCC1C(=O)N1CCCC1c1nc2ccncc2[nH]1 (stereo not drawn) the results were GPT2 inhibitor inactive, NIH3T3 tox -1.5% and HEK cytotox inactive.
`COc1ccc(-c2noc(-c3nc(-c4ccc5c(c4)OCO5)no3)n2)cc1` gave GPT2 inhibitor inactive, NIH3T3 tox inactive, FLuc inh inactive, HEK cytotox 3.2% and NPR1 antag -0.3%.
`c1ccc(-c2cc3c(cn2)NCCN(Cc2ccccn2)C3)cc1` gave GPT2 inhibitor 2.2%[88.5 µM], NIH3T3 tox -19.4%[138 µM], FLuc inh inactive, HEK cytotox inconclusive and NPR1 antag 1.3%[70.6 µM].
Screening O=S(=O)(c1ccccc1Cl)N1CCCC(CO)(Cc2cccc(Cl)c2)C1 (stereo not drawn) returned GPT2 inhibitor inactive, NIH3T3 tox inconclusive, FLuc inh inactive, HEK cytotox 25.1µM* and NPR1 antag -26.7%.
For O=C(NCCc1ccc(Cl)cc1)c1nc2sccn2c1-c1cccc(C(F)(F)F)c1 the results were GPT2 inhibitor 3.1%, NIH3T3 tox inconclusive and HEK cytotox inconclusive.

Screening data from PubChem BioAssay.
